From ChEMBL document CHEMBL1157539, “Thousands of chemical starting points for antimalarial lead identification” (Nature, 2010)

How the values were obtained:
Type in all cases: functional
Plasmodium falciparum [1] = test: GSK_TCMDC: Inhibition of Plasmodium falciparum 3D7 in whole red blood cells, using parasite LDH activity as an index of growth. Test compounds present at 2uM
Plasmodium falciparum [2] = test: GSK_TCMDC: Inhibition of Plasmodium falciparum Dd2 in whole red blood cells, using parasite LDH activity as an index of growth. Test compounds present at 2uM
HepG2 = test: GSK_TCMDC: Percent inhibition of human HepG2 cell line. Test compounds present at 10uM.

Compound | Inhibition (Plasmodium falciparum [1]) [%] | Inhibition (Plasmodium falciparum [2]) [%] | Inhibition (HepG2) [%]
CCN(CC)CCN(CCN(CC)CC)c1ccc(-c2nc3cc(Cl)c(Cl)cc3[nH]2)cc1 | 100 | 97 | 9
Cc1cc(C(F)(F)F)n2nc(C(=O)N(Cc3cncn3Cc3ccccc3F)CC3CC3)cc2n1 | 100 | 100 | 0
O=C(Nc1cccc(C(F)(F)F)c1)c1cc([N+](=O)[O-])cc2cn[nH]c12 | 100 | 69 | 60
Cc1cccc2nc(-c3cccc(-c4cccc(NC(=O)Nc5ccsc5)c4)c3)[nH]c12 | 100 | 41 | 15
COc1ccc(NC(=O)Nc2ccc(-c3ccccc3)cc2Cl)cc1N1CCN(C)CC1 | 90 | 30 | 40
O=C(c1c(-c2[nH]c3ccccc3c2C(=O)C(F)(F)F)[nH]c2ccccc12)C(F)(F)F | 97 | 99 | 18
COCCNCc1nc(-c2ccc3c(Nc4ccc(Cl)cc4F)ccnc3c2)cs1 | 100 | 100 | 0
CCCN/C=N/c1cc(-c2csc(NC(=N)N)n2)cc([N+](=O)[O-])c1 | 91 | 1 | 12
O=C(Nc1ccc2c(c1)OCO2)NC1CCN(c2ccnc(NCc3ccc(F)cc3)n2)CC1 | 88 | 15 | 33
Oc1c(C(Nc2ccccn2)c2ccc(Cl)cc2Cl)ccc2cccnc12 (stereo not given) | 88 | 60 | 42
Fc1ccc(C=NNc2nc3ccccc3[nH]2)cc1 | 98 | 58 | 0
C=C(C)COc1ccc(-c2n[nH]c(C(F)(F)F)c2-c2ccccc2OC)c(O)c1 | 98 | 72 | 19
O=C(Nc1cc(Oc2ccc(O)cc2)cc([N+](=O)[O-])c1)c1cc(-c2ccc(F)cc2)no1 | 88 | 37 | 61
CCn1c(=O)c(C(=O)Nc2cc(Cl)c(OC)cc2OC)nc2ccccc21 | 86 | 84 | 19
Cc1noc(C)c1-c1ccc2c(Nc3ccccc3C(C)(C)C)c(C(=O)NCc3ccc(C(F)(F)F)cc3)cnc2c1.Cl | 99 | 50 | 30
COc1ccccc1CN1CCC(NC(=O)c2ccc(-c3ccc(N(C)C)cc3)s2)CC1.O=C(O)C(F)(F)F | 90 | 38 | 29
O=C(/C=C/c1ccc(I)cc1)NCCCCCN1CCC(c2c[nH]c3ccccc23)CC1 | 95 | 2 | 43
Cc1cnc(C(=O)Nc2cccc(-c3ccc(-c4nc5cc(F)ccc5[nH]4)cc3)c2)cn1 | 100 | 13 | 19
O=C(Nc1nc2cc(S(=O)(=O)NCCCN3CCOCC3)ccc2n1CCCn1ccnc1)c1ccc(Cl)cc1.O=C(O)C(F)(F)F | 95 | 0 | 0
CC1CC(NCCCNc2cc(=O)c3ccccc3[nH]2)c2cc(Cl)c(Cl)c(Cl)c21 (stereo not given) | 100 | 69 | 0
CC1(CCc2ccccc2)N=C(N)N=C(N)C1c1ccc(Cl)c(Cl)c1.Cl (stereo not given) | 98 | 39 | 19
Fc1ccc(-c2oc(C3CCN(CCc4ccc(-c5noc(=S)[nH]5)cc4)CC3)nc2COCC(F)(F)F)cc1 | 97 | 95 | 5
Cc1ccccc1C1CCN(C2CCC(NC(=O)/C=C/c3cccc(Cl)c3)CC2)CC1 (stereo not given) | 98 | 34 | 70
Cc1cc(C(=O)Nc2ccc(C)c(-c3nc(N(C(=O)c4ccc(F)c(C)c4)C4CCNCC4)nc4c3ccc(=O)n4-c3c(F)cccc3F)c2)ccc1F | 99 | 99 | 4
CCCCN(CCCC)CCNC(=O)c1ccc(-c2nc3cc(Cl)ccc3[nH]2)c(OCC)c1 | 100 | 80 | 0
Oc1ccc(CN2CCC(N3CCN(CCc4ccccc4)CC3)C(O)C2)cc1Cl (stereo not given) | 100 | 77 | 0
COc1ccc(Cl)cc1NC(=O)Nc1ccc2c(c1)CCN(C1CCC1)CC2.Cl | 98 | 19 | 38
Cc1cccc2nc(-c3ccc(-c4cccc(CNCc5ccc(CN)cc5)c4)s3)[nH]c12.O=C(O)C(F)(F)F | 99 | 48 | 11
CN(C)CCCc1cc2c(cc1Cl)CCN2C(=O)Nc1ccc(-c2ccncc2)c2ccccc12 | 94 | 0 | 4
COc1cccc(CNC(=O)[C@@H]2CN(C(=O)c3ccccc3)CCN2)c1.O=C(O)C(F)(F)F | 92 | 0 | 4
